Screening results from PubChem.
Dicer inh: inhibitors of Dicer pre-microRNA processing, primary screen, biochemical, cat-ELCCA, chemiluminescence. Endoribonuclease Dicer (Homo sapiens), Q9UPY3. cat-ELCCA pre-miR-21 Dicer processing; stronger effect = higher value. z-score at 25 µM. 6% of 47,000 active. AID 1347074, 2019; in the data active = z-score above about 3, passing the limit was not always enough;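 note: plate controls were vehicle for no effect and no enzyme for full effect; higher signal means more uncleaved substrate so more Dicer inhibition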
An asterisk follows results filed as active. The entries come from a sample that favours hits as a whole.

SMILES	Dicer inh
CCCCCc1c(O)nc(SCCN(C)C)[nH]c1=O	1.21
COc1ccc2c(c1)CCC1C2=Nc2ccccc2SC1c1ccc(C)cc1 (stereo not drawn)	0.48
O=C1CNC(=S)N1Cc1ccc(Cl)cc1	-0.06
COc1ccc(-c2nnc3c4ccccc4c(C)nn23)cc1S(=O)(=O)N1CCCC1	5.49*
CCCOC(=O)c1c(NC(=O)c2nc3ncccn3n2)sc(C(=O)OC)c1C	0.5
Cn1ccnc1SCC(=O)Nc1ccccc1	0.15
COCC1(C)OC(=O)C(C(=O)OC)=C1C (stereo not drawn)	-0.24
CCOC(=O)c1nc2sc3c(c2c(=O)[nH]1)CCCC3	-0.09
Cc1c(Cl)cccc1NC(=S)N1C(C)CCCC1C (stereo not drawn)	-0.76
COc1n[nH]c(C(=O)O)c1[N+](=O)[O-]	-0.87
CC1=C(C(=O)OCc2ccccc2)C(c2ccc3c(c2)OCO3)C2=C(CC(c3ccccc3)CC2=O)N1 (stereo not drawn)	-0.26
Nc1nc2ccc(CC(=O)O)cc2s1	-2.34
Fc1ccc(Cc2cn3cc(-c4ccccc4)nc3s2)cc1	0.05
COc1ccc(C=C2C(=O)N(c3ccccc3)C(=O)N(c3ccccc3)C2=O)cc1	-0.45
Cc1ccc(S(=O)(=O)N/N=C/c2ccc3ccccc3c2O)cc1	3.25*
Cc1nn(CC/C(N)=N/OC(=O)c2cc(Cl)cc(Cl)c2)c(C)c1Oc1ccc(Cl)cc1	0.85
CC(=O)N1c2ccccc2N2C(c3c(C)cc(C)cc3C)=NON12	0.88
COc1ccc(Br)cc1C1SCCN1S(=O)(=O)c1cccc(C)c1 (stereo not drawn)	2.94
Oc1ccc2ccccc2c1CN1CCN(c2ccc(F)cc2)CC1	-3.35
CSc1sc(NC(=O)Nc2cccc(C(F)(F)F)c2)cc1S(=O)(=O)C(C)C	3.32*
CCOC(=O)C1CCN(C(=S)Nc2ccc(C)cc2C)CC1	0.59
CCOc1cc(C2Nc3c(C)cccc3-c3cc(C)nn32)ccc1O (stereo not drawn)	3.63*
COc1ccc(S(=O)(=O)Nc2c(C)cc(O)cc2C)cc1	5.2*
Cc1cc(Nc2ccc(F)cc2)nc(SCc2c(Cl)cccc2Cl)n1	8.88
Cc1ccc(N2C(=O)N(c3ccccc3)C(=N)C2=S)cc1Cl	-0.95
SMILES	Dicer inh
CCc1ccc(CC)c(S(=O)(=O)Nc2ccc3oc(=O)sc3c2)c1	7.82*
Cc1cc(C)c(CSC2=NCCN2)c(C)c1CSC1=NCCN1	-3.75
COc1cc2nc(NC(=O)c3ccc(C(C)(C)C)cc3)sc(=O)c2cc1OC	-1.17
Cn1nccc1NC(=O)c1cc(Cl)cc(Cl)c1	-1.17
CCOC(=O)C(C)Oc1ccc2c(C)cc(=O)oc2c1 (stereo not drawn)	1.31
O=S(=O)(c1ccc(Cl)cc1)n1cccc1	-1.58
CN1CCc2c(sc3c2C(=O)NC(c2ccc(O)cc2O)N3)C1 (stereo not drawn)	-1.68
CCCNC(=O)NNC(=O)C(C)n1nnc(N2CCOCC2)n1 (stereo not drawn)	1.15
CC(=O)c1ccc(SC(C)C)c([N+](=O)[O-])c1	-2.3
Cn1c2c(c3ccccc31)/C(=N/O)CCC2	3.92*
CCOC(=O)N[C@@H](Cc1ccccc1)C(=O)O	2.2
